From PubChem BioAssay AID624040 (The Scripps Research Institute Molecular Screening Center, 2012)
Screen size: about 360,000 compounds; about 2,100 (0.58%) were called active.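 Rule for the calls: active = inhibition above a per-plate cutoff, the mean of that plate's test compounds plus 3 SD (cut at about 27% in these data); inactive = the rest.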 The sample as a whole holds a higher share of actives than the screen did.

target: Muscarinic acetylcholine receptor M5 (Homo sapiens) (UniProt P08912); test: CHRM5 blockers of acetylcholine calcium response – CHO cells, Fluo-8 calcium fluorescence, primary screen (AID 624040); conditions: CHO-hM5 cells, ACh EC80, at 3 µM, active compounds read high;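 note: 0% = acetylcholine EC80 with DMSO and 100% = DMSO without agonist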
Sequence (P08912 whole entry, looked up): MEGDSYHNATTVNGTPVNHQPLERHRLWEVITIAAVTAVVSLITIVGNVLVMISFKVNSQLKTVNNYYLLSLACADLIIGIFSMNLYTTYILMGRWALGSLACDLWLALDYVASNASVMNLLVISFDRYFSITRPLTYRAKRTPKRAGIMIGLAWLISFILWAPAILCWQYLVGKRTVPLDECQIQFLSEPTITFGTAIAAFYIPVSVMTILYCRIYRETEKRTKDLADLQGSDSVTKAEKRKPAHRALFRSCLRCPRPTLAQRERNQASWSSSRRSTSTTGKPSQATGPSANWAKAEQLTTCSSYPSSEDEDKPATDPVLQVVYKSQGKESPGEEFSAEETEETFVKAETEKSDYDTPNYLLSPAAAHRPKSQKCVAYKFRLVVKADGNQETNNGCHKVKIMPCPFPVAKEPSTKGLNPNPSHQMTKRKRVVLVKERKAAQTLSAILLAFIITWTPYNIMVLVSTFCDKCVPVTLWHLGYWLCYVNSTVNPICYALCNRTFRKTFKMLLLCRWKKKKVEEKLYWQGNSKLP

inhibition, active:
N#CC1(Nc2ccc3c4c(cccc24)CC3)CCCCC1 40.5%
CCCCn1nnnc1C(c1cccc(OC)c1OC)N1CCN(C/C=C/c2ccccc2)CC1 (stereo not drawn) 47%
CC(=O)c1c(C)[nH]c(C(=O)COC(=O)c2cccc(S(=O)(=O)N(C)c3ccccc3)c2)c1C 74.2%
c1ccc2c(c1)OCC(CNc1ncnc3nc[nH]c13)O2 (stereo not drawn) 46.2%
CCCCCC(O)(CCN1CCCCC1)c1ccccc1 (stereo not drawn) 98.2%
COc1cccc(CNc2nc(NCc3cccs3)nc3ccsc23)c1 44.2%
CC(=O)N1CCCc2cc(S(=O)(=O)N3CCCC(C(=O)N4CCN(c5cccc(Cl)c5)CC4)C3)ccc21 (stereo not drawn) 39.3%
O=C(Nc1ccc(Cl)cn1)Nc1cccs1 31.8%
CCC(C(=O)OCC(=O)Nc1ccc(C(=O)Nc2ccc(OC)cc2)cc1)c1ccccc1 (stereo not drawn) 36.3%
Cc1nc2ccccc2cc1OCc1ccc(F)cc1 47.8%
CN(Cc1cccnc1)C(=O)c1cc(COc2ccc3ncccc3c2)on1 42.6%
S=C(NCCCc1ccccc1)Nc1ccc(Br)cc1 27.8%

inhibition, inactive:
CC(=O)N1CCC(N(C(=O)Nc2ccc(Cl)cc2)C(C)C)CC1 12.4%
CCC(=O)c1ccc(OCC(=O)N(CC)CC2COc3ccccc3O2)cc1 (stereo not drawn) -6.74%
O=C(NCC1(N2CCCCC2)CCCCC1)c1ccc(NS(=O)(=O)c2ccc(F)cc2)cc1 6.39%
CC1CC(NC(=O)/C(C#N)=C/c2ccc[nH]2)CC(C)(C)C1 (stereo not drawn) 1.56%
CC(=O)Nc1ccc(S(=O)(=O)NCC(=O)OCc2cc(=O)oc3ccc4ccccc4c23)cc1 0.62%
Cc1cc(-c2ccc(C)c(S(=O)(=O)NCCCN(Cc3ccccc3)C(C)C)c2)on1 -8.38%
CC1C(=O)NC(=O)C1c1ccccc1 (stereo not drawn) 5.64%
CC[C@@H](C)[C@@H]1CN([C@@H](C)CN2CCC[C@H]2CN2C(N)=NC[C@H]2C(C)C)C(=N)N1CCc1ccc(Cl)c(Cl)c1 -2.75%
Cc1ccc(C)n1-c1ccncc1 2.29%
Cc1ccccc1NS(=O)(=O)CCCCC(Cl)(Cl)Cl 3.5%
COc1ccc(NC(=O)CN2C(=O)CSc3ccc(S(=O)(=O)N4CCC(C)CC4)cc32)cc1 -4.66%
O=C(CCc1nnc2ccc(NCc3ccccc3Cl)nn12)NCC1CCN(C2CCCC2)C1 (stereo not drawn) 1.64%
COc1ccc(C(=O)Cn2nnc(-c3ccc(N4CCOCC4)cc3)n2)cc1OC 16.5%
CCN1CCC(O)(/C=C/c2ccc(C)cc2)C(C(=O)/C=C/c2ccc(C)cc2)C1 (stereo not drawn) 5.72%
CCC(=O)N1CCN=C1SCc1ccc(F)cc1 5.93%
Cc1ccc(C(C(=O)NCc2ccco2)N(CC2CCCO2)C(=O)Cn2nnc3ccccc32)cc1 (stereo not drawn) -3.06%
O=C(COC(=O)c1ccc(N2CCCC2=O)cc1)c1ccc(OC(F)F)cc1 6.05%
CCOC(=O)c1cccnc1NC(=O)c1ccncc1 4.86%
O=C(O)C(c1ccccc1)C1(O)CCCCC1 (stereo not drawn) -13.2%
CC(C)c1nnc(NC(=O)C2CCCN2S(=O)(=O)c2ccc(Cl)cc2)s1 (stereo not drawn) -0.86%
C#CCO[C@@H]1C[C@H](n2cnc3c(=O)[nH]c(NC(=O)C(C)C)nc32)O[C@@H]1CO 9.77%
CCSc1nsc(NC(=O)Nc2cccc(C(C)=O)c2)n1 22.5%
CN(C)c1ccc(NC(=S)N(CCc2ccccc2)C2CC(=O)N(c3c(Cl)cccc3Cl)C2=O)cc1 (stereo not drawn) -4.62%
Cc1ccc(-c2noc(CNC(=O)c3ccoc3C)n2)cc1 12.7%
Nc1c(Cl)cc(-c2csc(N3CCCC3c3nc4cc(Cl)c(Cl)cc4n3CCOCCO)n2)cc1Cl (stereo not drawn) 15.2%
CCN(CC)S(=O)(=O)c1ccc(N(C)Cc2cccc(OC)c2OC)nc1 22.7%
COc1cc(OC)c(OC)cc1CN1CCN(C(=O)c2cccc3ccccc23)CC1 4.24%
O=C(OCc1nnc(-c2ccccc2)o1)c1cc(=O)[nH]c2ccccc12 6.31%
Cc1cc(C)c(S(=O)(=O)N2CCCC2CNC(=O)c2ccc3c(c2)OCO3)c(C)c1 (stereo not drawn) 10.3%
CCCCCc1c(-c2ccc(OC)c(OC)c2)ncn1CCc1ccccc1OC 15.1%
Cc1ccc(NC(=O)c2cc([N+](=O)[O-])ccc2Cl)c(O)c1 1.06%
CCCCn1nnnc1C(c1ccccc1)N1CCN(c2ccccc2OC)CC1 (stereo not drawn) 2.03%
COc1ccc(C(=O)Oc2ccc(-c3nnco3)cc2)cc1S(=O)(=O)N1CCOCC1 15.9%
CCc1noc(C)c1C(=O)Oc1ccc(N(C)S(=O)(=O)c2ccc(C)c(C)c2)cc1 11.9%
O=C(NC(=S)NC1CCS(=O)(=O)C1)c1cccc([N+](=O)[O-])c1 (stereo not drawn) -3.13%
Cc1cccc(C)c1NC(=O)C(c1ccc(C(F)(F)F)cc1)n1c(=O)c(-c2ccco2)nc2ccccc21 (stereo not drawn) -5.75%
CCC(C)C(NC(=O)C1CCC(=O)N1C(=O)OCc1ccccc1)C(=O)NC(C(=O)N1CCCC1C(N)=O)C(C)CC (stereo not drawn) 5.74%
Cc1csc(NC(=O)CSc2ccc(-c3ccc(F)cc3)nn2)n1 6.55%
Fc1cccc2ncnc(OCc3ccccc3)c12 4.79%
CCOC(=O)c1ccc(N=C2SC(C(=O)NC)CC(=O)N2CCc2ccccc2)cc1 (stereo not drawn) 3.02%
CCOC12CC(C)(C)CC(C)(CC3=C1C(=O)CC(C)(C)C3)C2 (stereo not drawn) -1.41%
CSCCC(C(=O)NC1=NCCS1)N1C(=O)c2ccccc2C1=O (stereo not drawn) 6.62%
COc1cccc(CNc2nc3cc(-c4csc5ccccc45)sc3c(=O)n2C)c1 2.12%
Cc1cc2oc3ccc(NCCC4CCCN4C)cc3c(=O)c2cc1C (stereo not drawn) 9.19%
C=CCN(c1ccccc1C(=O)NCC(=O)OCC)S(=O)(=O)c1ccc(C)cc1 3.91%
OC(COc1ccc2ccccc2c1)Cn1cncn1 (stereo not drawn) -0.83%
